Data from PubChem BioAssay (NCI).
About 83,000 compounds went through this panel and 20% of them were active in at least one assay; those are over-represented in the sample as a whole.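 Cell lines were cultured in 96-well plates, exposed to a single compound concentration, and assessed for percent growth 48 hours later.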 A number with no mark means an inactive call. Activity calls are given as the source filed them. The calls were made as follows: active = growth percent below 10; inactive = the rest.

Test system: SR leukemia
Assay: NCI-60 one-dose screen, 48 h (100 = growth as untreated, 0 = no growth, -100 = all killed)
Conditions: 10 µM

| Structure (SMILES) | growth |
| --- | --- |
| Fc1ccc(C2=NN(c3ccccc3)C(c3sc(N(CCCl)CCCl)nc3Cl)C2)cc1 (centres undefined) | 83% |
| CC[C@H](C)[C@H](NC(=O)Nc1ccccc1)C(=O)N(C)[C@H](C[C@@H](OC(C)=O)c1nc(C(=O)N[C@@H](Cc2ccccc2)C[C@H](C)C(=O)OC)cs1)C(C)C | 11.2% |
| c1ccc(CCN2CCCCC2Cc2ccccc2)cc1 (centres undefined) | 88.5% |
| CC(=O)O[C@H]1CCC2(C)C(=CCC3C2CCC2(C)/C(=N/OC(=O)c4ccc(N(CCCl)CCCl)cc4)CCC32)C1 (some centres undefined) | -24.9% (active) |
| O=[As]c1ccc(C(=O)c2ccc(Oc3ccccc3)cc2)cc1 (centres undefined) | -23.9% (active) |
| O=[N+]([O-])c1cc([N+](=O)[O-])c(Cl)c(Cl)c1Cl | -5% (active) |
| Cc1cc(NC(=O)NCCOc2ccc(N3C(N)=NC(N)=NC3(C)C)cc2Cl)ccc1S(=O)(=O)F | 34.8% |
| COc1ccc2c(c1)NC1=C(C(=O)OC1)C2c1cc(OC)c(OC)c(OC)c1 (centres undefined) | 5.65% (active) |
| CC(C)(O)/C=C/C(=O)[C@](C)(O)[C@H]1[C@H](O)C[C@@]2(C)[C@@H]3CC=C4[C@@H](C=C(O)C(=O)C4(C)C)[C@]3(C)C(=O)C[C@]12C | -7.28% (active) |
| C[C@]12CCc3sc(-c4ccc(Cl)cc4)nc3C1=CC[C@@H]1[C@@H]2CC[C@]2(C)C(=O)CC[C@@H]12 | 10.9% |
| C=CCC1(CC)C(=O)NC(=S)NC1=O | 96.7% |
| NC(Cc1ccc2c(c1)OCO2)c1ccc2c(c1)OCO2 (centres undefined) | 83.9% |
| COc1ccc(/C=C(/C(=O)N2CCCC2)c2cc(OC)c(OC)c(OC)c2)cc1N | 19.5% |
| Nc1nc(N)c(-c2ccc(Cl)c(Cl)c2)c(/C=C/c2ccc(S(=O)(=O)F)cc2)n1 | 76.3% |
| Nc1c(Br)cc([N+](=O)[O-])cc1[N+](=O)[O-] | 111% |
| Oc1ccc(O)c2c1C1(Cl)C(Cl)=C(Cl)C2(Cl)C1(Cl)Cl | 34.9% |
| CN(C)P1(N(C)C)=NP(N(C)C)(N(C)C)=NP(N(C)C)(N(C)C)=N1 | 92.6% |

| Structure (SMILES) | growth |
| --- | --- |
| CCCCNCCc1ccccn1 | 101% |
| NC(=O)SCC(=O)Nc1ccc([As](=O)(O)O)cc1 | 100% |
| C[C@]12CC[C@H]3[C@@H](C[C@@H]4N=C(c5ccc(O)cc5)S[C@@]45C[C@H](O)CC[C@]35C)[C@@H]1CC[C@@H]2O | 5.95% (active) |
| CC1(C)N=C(N)N=C(N)N1c1ccc(CCCCc2ccc(S(=O)(=O)F)cc2)cc1 | 38% |
| Nc1c(Br)cc2c3c(cccc13)-c1ccccc1-2 | 9.02% (active) |
| COc1cc2c(cc1OC)CN(C)C(C)C2 (centres undefined) | 101% |
| CC(C)C1c2ccc(O)cc2Oc2nc(N)c(C#N)c(N)c21 (centres undefined) | 97.1% |
| c1ccc2nc(OCCN3CC3)ccc2c1 | -13.3% (active) |
| CC1(C)N=C(N)N=C(N)N1c1ccc(CNC(=O)Nc2ccc(S(=O)(=O)F)c(Cl)c2)c(Cl)c1 | 34.6% |
| c1ccc(-c2ccc3ccccc3[o+]2)cc1 | 84.5% |
| CSc1ccccc1NP1(=O)OCC(C)([N+](=O)[O-])CO1 (centres undefined) | 91.3% |
| COc1ccc(/C=C\c2cc(OC)c(OC)c(OC)c2)cc1N/C=C\C(=O)c1c[nH]c2ccccc12 | 2.48% (active) |
| CCCC(C)(C)c1ccc2c(c1)OC(C)(C)[C@@H]1CC=C(C)C[C@@H]21 | 95.7% |
| OC1(c2ccc(Cl)cc2Cl)c2ccccc2C2=NCCN21 (centres undefined) | 80.5% |
| CC1(CF)NC(=O)NC1=O (centres undefined) | 115% |
| O=C(Nc1ccc(S(=O)(=O)F)cc1)Oc1ccccc1 | 99.9% |

Test system: RPMI-8226 leukemia
Assay: as above
Conditions: 10 µM unless noted

| Structure (SMILES) | growth |
| --- | --- |
| CC[C@H](C)[C@H](NC(=O)Nc1ccccc1)C(=O)N(C)[C@H](C[C@@H](OC(C)=O)c1nc(C(=O)N[C@@H](Cc2ccccc2)C[C@H](C)C(=O)OC)cs1)C(C)C | 8.45% (active) |
| c1ccc(CCN2CCCCC2Cc2ccccc2)cc1 (centres undefined) | 107% |
| CC(=O)O[C@H]1CCC2(C)C(=CCC3C2CCC2(C)/C(=N/OC(=O)c4ccc(N(CCCl)CCCl)cc4)CCC32)C1 (some centres undefined) | 26.6% |
| O=C(N/N=C/c1ccc(N(CCCl)CCCl)cc1)c1cc(=O)[nH]c(=O)[nH]1 | 86.7% |
| O=[As]c1ccc(C(=O)c2ccc(Oc3ccccc3)cc2)cc1 (centres undefined) | -49.2% (active) |
| O=[N+]([O-])c1cc([N+](=O)[O-])c(Cl)c(Cl)c1Cl | 12.8% |
| Cc1cc(NC(=O)NCCOc2ccc(N3C(N)=NC(N)=NC3(C)C)cc2Cl)ccc1S(=O)(=O)F | 40.5% |
| COc1ccc2c(c1)NC1=C(C(=O)OC1)C2c1cc(OC)c(OC)c(OC)c1 (centres undefined) | 12.6% |
| C=CCc1ccc(OC(=O)Cc2ccccc2)c(OC)c1 | 106% |
| CC(C)(O)/C=C/C(=O)[C@](C)(O)[C@H]1[C@H](O)C[C@@]2(C)[C@@H]3CC=C4[C@@H](C=C(O)C(=O)C4(C)C)[C@]3(C)C(=O)C[C@]12C | -53.8% (active) |
| C[C@]12CCc3sc(-c4ccc(Cl)cc4)nc3C1=CC[C@@H]1[C@@H]2CC[C@]2(C)C(=O)CC[C@@H]12 | -17.8% (active) |
| C=CCC1(CC)C(=O)NC(=S)NC1=O | 103% |
| NC(Cc1ccc2c(c1)OCO2)c1ccc2c(c1)OCO2 (centres undefined) | 96.3% |
| COc1ccc(/C=C(/C(=O)N2CCCC2)c2cc(OC)c(OC)c(OC)c2)cc1N | 31.6% |
| Nc1nc(N)c(-c2ccc(Cl)c(Cl)c2)c(/C=C/c2ccc(S(=O)(=O)F)cc2)n1 | 93.1% |
| Nc1c(Br)cc([N+](=O)[O-])cc1[N+](=O)[O-] | 105% |
| Oc1ccc(O)c2c1C1(Cl)C(Cl)=C(Cl)C2(Cl)C1(Cl)Cl | 64% |
| CN(C)P1(N(C)C)=NP(N(C)C)(N(C)C)=NP(N(C)C)(N(C)C)=N1 | 98.1% |

| Structure (SMILES) | growth |
| --- | --- |
| CCCCNCCc1ccccn1 | 90.2% |
| CNC(=O)Oc1cccc(OC)c1 | 109% |
| C=C=[CH][Sn]([c]1ccccc1)([c]1ccccc1)[c]1ccccc1 | -17.5% (active) |
| NC(=O)SCC(=O)Nc1ccc([As](=O)(O)O)cc1 | 84% |
| C[C@]12CC[C@H]3[C@@H](C[C@@H]4N=C(c5ccc(O)cc5)S[C@@]45C[C@H](O)CC[C@]35C)[C@@H]1CC[C@@H]2O | -36.9% (active) |
| CC1(C)N=C(N)N=C(N)N1c1ccc(CCCCc2ccc(S(=O)(=O)F)cc2)cc1 | 15.4% |
| COc1cc2c(cc1OC)CN(C)C(C)C2 (centres undefined) | 105% |
| CC(C)C1c2ccc(O)cc2Oc2nc(N)c(C#N)c(N)c21 (centres undefined) | 89.4% |
| c1ccc2nc(OCCN3CC3)ccc2c1 | 9.61% (active) |
| CC1(C)N=C(N)N=C(N)N1c1ccc(CNC(=O)Nc2ccc(S(=O)(=O)F)c(Cl)c2)c(Cl)c1 | 27.6% |
| c1ccc(-c2ccc3ccccc3[o+]2)cc1 | 86.4% |
| CSc1ccccc1NP1(=O)OCC(C)([N+](=O)[O-])CO1 (centres undefined) | 111% |
| CC1COC(=O)C1 (centres undefined) | 110% |
| COc1ccc(/C=C\c2cc(OC)c(OC)c(OC)c2)cc1N/C=C\C(=O)c1c[nH]c2ccccc12 | 19.5% |
| CCCC(C)(C)c1ccc2c(c1)OC(C)(C)[C@@H]1CC=C(C)C[C@@H]21 | 92.9% |
| OC1(c2ccc(Cl)cc2Cl)c2ccccc2C2=NCCN21 (centres undefined) | 82.3% |
| CC1(CF)NC(=O)NC1=O (centres undefined) | 108% |
| O=C(Nc1ccc(S(=O)(=O)F)cc1)Oc1ccccc1 | 92.3% |
